Screening results deposited in PubChem by National Center for Advancing Translational Sciences (NCATS).
Pf growth 96h: Primary qHTS for delayed death inhibitors of the malarial parasite plastid, 96 hour incubation; Potency, µM (top dose mostly 28.7 µM), for inactives: at the highest dose activity change, negative = inhibition, hits mostly inhibitors; 320,000 tested, 6.9% active; P. falciparum luciferase reporter growth, 96 h; further: on the % scale 0 is the no-effect control and ±100 the full control effect
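P. falciparum expressing integrated firefly luciferase grown in erythrocytes (2% hematocrit, 0.05% parasitemia final) with compounds for 96 hours at 37 C, 5% CO2. Growth inhibition read as loss of luminescence after adding luciferase detection reagent.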
Pf growth 48h: Primary qHTS for delayed death inhibitors of the malarial parasite plastid, 48 hour incubation; P. falciparum luciferase growth in erythrocytes, 48 h; Potency, µM (highest dose often 28.7 µM), inactives show top-dose activity change, negative = inhibition, actives largely listed as inhibitors; 310,000 tested, 5.9% active; AID 504832, 2011; further: on the % scale 0 is the no-effect control and ±100 the full control effect
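Cell-based growth assay: transgenic P. falciparum expressing firefly luciferase, cultured in red cells within RPMI 1640 containing 0.5% w/v Albumax, 24 mM bicarbonate and gentamycin. A drop in luciferase activity indicates inhibition.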
VACV mCherry inh: qHTS for Stage-Specific Inhibitors of Vaccinia Orthopoxvirus: mCherry Reporter Primary qHTS; Vaccinia virus mCherry reporter infection, fluorescence; Potency, µM (top dose mostly 36.5 µM), inactives show at the highest dose activity change, negative = inhibition, hits mostly inhibitors; 310,000 tested, 0.63% active; AID 720579, 2013; calls by dose curve; tested in A549 cells; further: on the % scale 0 is the no-effect control and ±100 the full control effect; nearly all actives have a fitted effect of over 35% in size
HCV inh: qHTS Assay for Inhibitors of Hepatitis C Virus (HCV); Huh7.5.1 HCVcc-Cre infection, luciferase reporter, 44 h; Potency, µM (doses to about 41.8 µM), inactives show at the highest dose activity change, negative = inhibition, hits mostly inhibitors; 340,000 tested, 3.4% active; AID 651820, 2012; further: on the % scale 0 is the no-effect control and ±100 the full control effect
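Antiviral activity was scored by luciferase reporter output from cells infected with HCVcc-Cre (~0.5 moi) in presence of compound, 44 h infection period, cells seeded 1,000/well 4 h prior.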
NS1 inh: qHTS Assay for Inhibitors of Influenza NS1 Protein Function | Potency, µM (series often up to 46.1 µM), for inactives: top-dose activity, positive = more growth | 270,000 tested, 0.4% active | AID 2326, 2010; calls by dose curve; further: actives are rising curves; nearly all actives have a fitted effect of over 50% in size
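Compounds were scored for reversing the slow growth caused by influenza A NS1 in S. cerevisiae, measured by optical density at 600 nm. Assay medium contained 2% galactose at pH 6.0; NS1-free yeast of the same strain were the positive control.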
VACV Venus inh: qHTS for Stage-Specific Inhibitors of Vaccinia Orthopoxvirus: Venus Reporter Primary qHTS; Vaccinia virus Venus reporter expression, fluorescence; Potency, µM (top dose mostly 36.5 µM), for inactives: at the top dose activity change, negative = inhibition, most hits filed as inhibitors; 330,000 tested, 0.46% active; AID 720580, 2013; calls by dose curve; tested in A549 cells; further: on the % scale 0 is the no-effect control and ±100 the full control effect; nearly all actives have a fitted effect of over 30% in size
Numbers without * were called inactive; i = inactive; ? = inconclusive; . = no result given; [ ] = another dose, or the depositor's remark. Shown are actives, neighbours in structure and some others; about 11% of the full set was active somewhere. Unless noted, the call rests on the fitted dose curve; in most records, active means well fitted inhibition curve with a large enough effect; inconclusive means small, poorly fitted or top-dose-only effect, or another doubt; inactive means no such curve, though single readings can be large or run the other way. Potency means the concentration at half of the fitted maximal effect.

SMILES	Pf growth 96h	Pf growth 48h	VACV mCherry inh	HCV inh	NS1 inh	VACV Venus inh
Cc1cc(-n2c(C)cc(C(=O)CSc3nnnn3-c3ccc(Cl)cc3)c2C)no1	11.7µM*	11.7µM*	-12.1%	?	-5.5%	-10.9%
C=CCc1cccc(C=Nc2c[nH]c(=O)[nH]c2=O)c1O	-21.6%	-0.3%	-0.9%	11.9%	20.5%	-15.0%
Cc1nnc(NC(=O)C2CCN(C(=O)c3ccsc3)CC2)s1	.	.	-7.5%	.	.	-12.1%
COc1ccc(OC)c(NC(=O)c2cc(-c3ccc(Cl)s3)nc3ccccc23)c1	.	.	-4.2%	.	.	10.8%
COCCCn1c(N)c(C(=O)Nc2ccccc2)c2nc3ccccc3nc21	?	?	?	?	8.6%	-28.0%
O=C(CCNS(=O)(=O)c1ccc(Cl)cc1)N1CCCCCC1	11.7µM*	8.4%	i	.	9.0%	-9.5%
CCOc1ccc(NC(=S)NCc2ccc3[nH]c(C)cc3c2)cc1	-1.9%	?	.	11.2µM*	.	.
COC(=O)c1ccccc1NC(=O)c1cc2cc(C)ccc2n1C	.	.	-21.6%	.	.	-16.6%
O=C(Nc1ccc([N+](=O)[O-])cc1)c1ccccc1	?	106.7%	i	11.2%	7.3%	-7.7%
CCCOc1ccccc1/C=C1\SC(N2CCCCC2)=NC1=O	?	?	-13.8%	10µM*	-3.2%	6.1%
C=CCN1C(=O)c2ccccc2Sc2ccc(C(=O)N3CCN(C)CC3)cc21	9.28µM*	?	-3.4%	?	-11.4%	-12.1%
CCN1C(=O)c2cccc3c(NC(=O)c4ccc(S(=O)(=O)N(C)C)cc4)ccc1c23	10.4%	11.7µM*	.	-26.0%	-4.4%	-1.0%
c1ccc(Oc2ccc(-n3cnnn3)cc2)cc1	.	19.3%	-3.7%	15.8%	-24.5%	-16.2%
CCN(CC)C(=O)CC(c1cc(OC)c(OC)c(OC)c1)c1c(OC)cc(OC)c2c(-c3ccccc3)cc(=O)oc12 (configuration not stated)	4.15µM*	4.65µM*	i	?	-10.0%	-26.5%
COc1cc2ncnc(NCc3ccccc3Cl)c2cc1OC	?	?	.	-21.2%	-0.8%	.
COc1cc(C(=O)NC(=S)Nc2ccccc2N2CCCC2)cc(OC)c1OC	-10.7%	0.0%	i[7.34 µM]	11.2µM*	20.7%	0.0%[7.34 µM]
O=C(Nc1cccc(Cl)c1)NC1CCN(C2CCCCC2)C1 (configuration not stated)	11.7µM*	?	i	?	-10.1%	-12.6%
CCc1nc2ccc(C(=O)N3CCN(S(=O)(=O)CC)CC3)cn2c1N(C)C(=O)c1cccc(OC)c1	.	.	31.2%	.	.	-10.7%
Cc1cc(C)c(NC(=O)CNC(=O)Cc2sc(C)nc2-c2ccc(F)cc2)c(C)c1	?	13.1µM*	-13.3%	?	.	-6.3%
CCOc1cccc2sc(NC(=O)CCS(=O)(=O)c3ccccc3)nc12	?	?	?	22.4µM*	-6.9%	-27.8%
CC(C)(C)N1C(=O)[C@H]2[C@@H](c3ccc(Br)cc3)N3C(=O)N(c4ccccc4)C(=O)[C@@]3(Cc3ccccc3)[C@H]2C1=O	?	?	i	-1.9%	.	-13.0%
O=C(CCC1CCCC1)c1c(O)c2ccccc2oc1=O	-17.4%	27.9%	?	?	-122.9%	?
O=C(CN1C(=O)NC2(CCCC2)C1=O)Nc1cc(Cl)ccc1N1CCCCC1	13.1µM*	?	-26.8%	5.4%	-11.0%	-20.7%
